# Reference: PubChem BioAssay (NCI)
# The panel holds about 83,000 compounds, 20% with a hit somewhere; the sample as a whole holds those more often.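 Percent growth is the endpoint: 0 to 100 indicates growth inhibition (40 means 60% inhibition), 0 means no net growth, and negative values indicate cell death.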 A number with no mark means an inactive call. Activity calls are given as the source filed them. The calls were made as follows: active = growth percent below 10; inactive = the rest.
# How the values were obtained:
# Experiment in all cases: NCI-60 one-dose screen, 48 h (100 = growth as untreated, 0 = no growth, -100 = all killed)
# Settings in all cases: 10 µM unless noted
# DU-145 prostate = tested on: DU-145 prostate
# K-562 leukemia = tested on: K-562 leukemia
# MALME-3M melanoma = tested on: MALME-3M melanoma
# MDA-MB-231 breast = tested on: MDA-MB-231 breast
# RXF 393 renal = tested on: RXF 393 renal
# SF-268 CNS = tested on: SF-268 CNS
# SF-295 CNS = tested on: SF-295 CNS
# SF-539 CNS = tested on: SF-539 CNS
# UACC-257 melanoma = tested on: UACC-257 melanoma
# HCT-15 colon = tested on: HCT-15 colon
# HT29 colon = tested on: HT29 colon
# SNB-75 CNS = tested on: SNB-75 CNS
# SNB-19 CNS = tested on: SNB-19 CNS
# U251 CNS = tested on: U251 CNS
# PC-3 prostate = tested on: PC-3 prostate
# SK-MEL-5 melanoma = tested on: SK-MEL-5 melanoma
# LOX IMVI melanoma = tested on: LOX IMVI melanoma
# SK-MEL-28 melanoma = tested on: SK-MEL-28 melanoma
# UACC-62 melanoma = tested on: UACC-62 melanoma
# M14 melanoma = tested on: M14 melanoma
SMILES,growth (DU-145 prostate),growth (K-562 leukemia),growth (MALME-3M melanoma),growth (MDA-MB-231 breast),growth (RXF 393 renal),growth (SF-268 CNS) [%],growth (SF-295 CNS),growth (SF-539 CNS),growth (UACC-257 melanoma),growth (HCT-15 colon),growth (HT29 colon),growth (SNB-75 CNS) [%],growth (SNB-19 CNS),growth (U251 CNS),growth (PC-3 prostate),growth (SK-MEL-5 melanoma),growth (LOX IMVI melanoma),growth (SK-MEL-28 melanoma),growth (UACC-62 melanoma),growth (M14 melanoma) [%]
NS(=O)(=O)c1cnccc1-n1ccc(=O)c(S(N)(=O)=O)c1,106%,84.1%,50.1%,94%,139%,101,59.1%,97.8%,115%,90.8%,105%,73.8,88.1%,96.6%,86.5%,103%,97.1%,92.5%,,
COc1cc(C2CC(c3ccc(Nc4nc(Nc5ccc(F)cc5)nc(Nc5ccc(Cl)cc5)n4)cc3)=NN2C(C)=O)cc(OC)c1OC (stereo not drawn),110%,44.2%,67.9%,77.8%,71.5%,90.4,339%,84.6%,122%,65.7%,46.3%,54.7,74.5%,62.6%,32.6%,60.1%,82.8%,88.7%,62%,
O=C(O)c1ccc(CO)o1,113%,109%,113%,112%,104%,109,102%,99.6%,85.5%,103%,106%,90.7,103%,91.8%,105%,107%,109%,103%,,
C/C(=N\NC(N)=S)c1nc2ccc(Cl)cc2[nH]1,34.1%,39.5%,113%,63.2%,48.9%,33.2,44.8%,43%,68.8%,35.7%,32.8%,43.6,57.6%,49.9%,52.3%,45.3%,43.7%,68.7%,36.7%,
Cc1nc2ccccc2c(/C=C/c2ccc(Cl)cc2)c1C(=O)/C=C/c1ccc(Cl)cc1,-70.5% (active),2% (active),-54.1% (active),-34.1% (active),-72.4% (active),25.8,-65.6% (active),-88.4% (active),-17.2% (active),-31.3% (active),3.75% (active),81.5,-48.2% (active),-71.6% (active),-18% (active),-71.7% (active),-93.8% (active),-66.6% (active),-42.9% (active),
O=C(Nc1ccc(N2CCCCC2)c(Cl)c1)c1ccc(Br)o1,68%,68.1%,-66.9% (active),69.2%,108%,76,105%,118%,67.5%,61.1%,73.7%,60.7,78.3%,68.5%,58%,-96.8% (active),2.04% (active),39.6%,-40.2% (active),
COc1ccc(-c2nc3ccccn3c2/C=C/C(=O)c2cc(OC)c(OC)c(OC)c2)cc1,58.1%,49.8%,43.3%,42.1%,43.9%,38.2,123%,8.84% (active),55.3%,50.4%,45.2%,44.3,72.4%,36%,56.2%,26.9%,,41.1%,45.2%,
COc1cc(-c2cc(-c3ccc(Nc4nc(Nc5ccccc5)nc(Nc5ccc(Cl)cc5)n4)cc3)nc(N)n2)cc(OC)c1OC,94.7%,23.8%,59.9%,59%,78.1%,86.6,70.5%,77.4%,99.4%,62.3%,52.4%,56.2,79.6%,42.6%,,43.1%,60.2%,86.9%,49.7%,
C=C(C)C1CCC(=C)C2CCC3(C)OC12/C=C(/COC(C)=O)CCC3O (stereo not drawn),100%,88.6%,137%,105%,98.4%,105,,104%,37.9%,96.1%,140%,126,112%,89%,95.9%,93.2%,84.2%,156%,94.2%,109
COc1ccc(C2=NC(=O)NC2c2ccc(OC)cc2)cc1 (stereo not drawn),88.5%,21.2%,75.5%,73.9%,108%,73.3,79.7%,62.4%,105%,48.4%,,46.7,58.5%,74.6%,,63%,64%,72.6%,47.2%,
Cc1c(C(N)=O)sc2nc(C)n(/N=c3\scc(-c4ccccc4)n3Cc3ccccc3)c(=O)c12,42.2%,8.42% (active),60.5%,43%,-5.46% (active),21.3,,22.2%,4.85% (active),14.9%,79.5%,54.8,29.4%,7.76% (active),1.97% (active),7.44% (active),20.6%,48.2%,27.7%,36.4
COc1ccc(-c2nc3sc4c(c3c(=O)[nH]2)CCCC4)c2ccccc12,0.642% (active),5.12% (active),41.8%,10.5%,17.3%,24.6,-18.7% (active),-57.7% (active),56.8%,6.37% (active),-0.244% (active),,36%,6.38% (active),11.7%,18.1%,26.9%,-5.17% (active),24.4%,
Clc1ccc(-c2nnc(Cn3ccnc3)o2)cc1,115%,95.8%,120%,102%,,103,119%,98.9%,111%,94.2%,102%,,95.5%,106%,97.2%,112%,,106%,90.2%,87.1
O=[N+]([O-])c1cccc(/C=C/c2ccccn2)c1,78.3%,67.4%,114%,87.3%,69.3%,76.9,71.1%,68.6%,102%,42.7%,98%,58.3,74.5%,38.4%,,79%,102%,128%,86.1%,
CN(C)c1ccc(-c2cc(-c3ccc(Nc4nc(Nc5ccccc5)nc(Nc5ccc(Cl)cc5)n4)cc3)nc(N)n2)cc1,61.4%,10.8%,57%,41.8%,53.8%,50.8,36.5%,60.8%,55.3%,34.4%,,48.2,66.8%,29.6%,,31.3%,38.1%,75.4%,49.9%,
Nc1nc(I)c2ncn(C3OC(CO)C(O)C3O)c2n1 (stereo not drawn),107%,118%,142%,101%,78.4%,107,,102%,103%,104%,141%,130,102%,100%,124%,102%,,126%,90.4%,102
O=C1CSC(c2ccc(O)cc2)N1c1nnc(Cn2cnnc2)o1 (stereo not drawn),93.3%,45.3%,54.1%,94.8%,,70.3,38.6%,97.6%,96.9%,110%,55.8%,,97.9%,110%,88.7%,105%,,77.9%,97.2%,94.6
